Menin-MLL FL inh: displaces fluorescein MLL peptide from human menin; AID 1766; Fluorescence polarization, fluorescein-MLL peptide displacement from menin; 290,000 tested, under 10 active; FP activity change, % at 61.4 µM; active = well fitted curve in the direction sought with a large enough effect in the polarisation, not every such curve was filed as active; inconclusive = small, poorly fitted or top-dose-only effect, or effect the other way, or a change in a side signal; inactive = no such curve, though single readings can be large or run the other way; the % refers to the polarisation; note: % of control where 0% means no effect
MLL CXXC-DNA inh: blocks binding of human MLL CXXC domain to DNA; Q03164; MLL-CXXC / FITC-HOXA9 DNA fluorescence polarization; Potency, µM (top dose mostly 115 µM), inactives show top-dose activity change, negative = inhibition, most hits filed as inhibitors; actives 0.037% (n = 290,000); AID 2662; active = well fitted inhibition curve with a large enough effect in the polarisation, with a control signal flat, not every such curve was filed as active; inconclusive = small, poorly fitted or top-dose-only effect, or effect the other way, or a change in a side signal; inactive = no such curve, though single readings can be large or run the other way; the % refers to the polarisation; note: potency is the fitted concentration of half-maximal effect
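Steps: dispense CXXC domain solution (7 uM) → pin compounds or unlabeled HOX-A9 DNA control → 5 min ambient → add FLSN-HOX-A9 solution (50 nM) → spin → 30 min ambient → fluorescence polarization. Tris pH 7.5/NaCl/DTT/BSA buffer.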
ERG-DNA inh: ERG Ets/DNA interaction inhibition | fluorescence polarization, His-ERG Ets domain / labelled DNA | Potency, µM (highest dose often 76.9 µM), for the others: top-dose FP activity, negative = inhibition, actives largely listed as inhibitors | actives 0.028% (n = 370,000); active = well fitted inhibition curve with a large enough effect in the polarisation, with a control signal flat; inconclusive = small, poorly fitted or top-dose-only effect, or effect the other way, or a change in a side signal; inactive = no such curve, though single readings can be large or run the other way; the % refers to the polarisation;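 note: polarization taken with two DNA probes labelled with fluorescein and Texas red; potency is the fitted concentration of half-maximal effect; % of control where 0% means no effect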
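His-tagged ERG Ets domain (1 uM in the protein solution; 300mM KCl, 50mM Tris-HCl, 1mM EDTA, 1mM DTT, pH 7.5) received compound, then a probe mix of 5 nM fluorescein-DNA and 100nM Texas-615-DNA. Fluorescence polarization was read for both dyes.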
RGS4 inhibitor: blocks human RGS4-accelerated GTP hydrolysis; Transcreener GDP fluorescence polarization, RGS4-accelerated GTP hydrolysis; Potency, µM (highest dose often 114 µM), inactives show at the highest dose activity change, negative = inhibition, hits mostly inhibitors; actives 0.039% (n = 390,000); active = well fitted inhibition curve with a large enough effect; inconclusive = small, poorly fitted or top-dose-only effect; inactive = no such curve, though single readings can be large or run the other way; note: potency is the fitted concentration of half-maximal effect; % is set by controls: 0 for no effect and ±100 for the full control effect; nearly all actives have a fitted effect of over 75% in size
Target sequence (P49798 whole entry, looked up): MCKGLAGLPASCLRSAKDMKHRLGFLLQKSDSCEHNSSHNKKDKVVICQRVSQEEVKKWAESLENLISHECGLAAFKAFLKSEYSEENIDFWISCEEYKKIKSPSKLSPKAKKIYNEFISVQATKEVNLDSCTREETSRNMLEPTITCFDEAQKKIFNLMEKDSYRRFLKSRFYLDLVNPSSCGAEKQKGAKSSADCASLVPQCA
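MLSMR compounds (23 nl, pin-transferred) preincubated 10 min at room temperature with a 500nM (2x) first reagent, then RGS4 at 900nM (2x) plus Transcreener GDP mix added; fluorescence polarization (620/688 nm) read before and after 90 min at 30 °C.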
PTAP TSG101 blk: blocks PTAP/TSG101 interaction to inhibit HIV-1 budding; Potency, µM (titrated, usually from 115 µM), without a hit: at the highest dose activity change, negative = inhibition, actives largely listed as inhibitors; 340,000 tested, under 10 active; Q99816; Fluorescence polarization, FITC-PTAP peptide / Tsg101 binding; active = well fitted inhibition curve with a large enough effect in the main read-out, with a control signal flat, not every such curve was filed as active; inconclusive = small, poorly fitted or top-dose-only effect, or effect the other way, or a change in a side signal; inactive = no such curve, though single readings can be large or run the other way; note: potency is the fitted concentration of half-maximal effect; % of control where 0% means no effect
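Steps: Tsg101 binding domain dispensed (10 uM final), compounds pinned in DMSO, FITC-labeled PTAP-motif peptide added (50 nM final); after 20 min binding at room temperature, polarization measured.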
Menin MLL FP TR: inhibitors of human menin-MLL interaction, mutant MLL peptide | O00255 | Potency, µM (highest dose often 61.6 µM), without a hit: at the top dose FP activity change, negative = inhibition, most hits filed as inhibitors | actives 0.23% (n = 270,000) | Menin + Texas Red MLL mutant peptide, fluorescence polarization | AID 1768; active = well fitted inhibition curve with a large enough effect in the polarisation, with a control signal flat, not every such curve was filed as active; inconclusive = small, poorly fitted or top-dose-only effect, or effect the other way, or a change in a side signal; inactive = no such curve, though single readings can be large or run the other way; the % refers to the polarisation; note: potency is the fitted concentration of half-maximal effect; % of control where 0% means no effect
* = called active by the depositor; u = inconclusive; x = no result given; ! = a repeat was not active; [ ] = dose if it differs, or a comment. The full list was thinned out, with hits kept by preference.

SMILES	Menin-MLL FL inh	MLL CXXC-DNA inh	ERG-DNA inh	RGS4 inhibitor	PTAP TSG101 blk	Menin MLL FP TR
CN1C(=O)/C(=C\C(=O)c2cccs2)c2ccccc21	0	12%	6%	u	-7%	-5%
COc1ccc(N(CC(O)Cn2c3ccccc3c3ccccc32)S(=O)(=O)c2ccccc2)cc1 (stereo not given)	-2	28%	-3%	-17%	-2%	25µM*
O=C(CNCC1CCCCC1)Nc1ccc(N2CCCCC2)cc1	3	-3%	x	x	x	u
C#C[C@]1(O)CC[C@@H]2[C@H]3CCC4=Cc5oncc5C[C@]4(C)[C@@H]3CC[C@@]21C	-2[24.8 µM]	x	x	x	x	15%[24.8 µM]
CN(Cc1ccccc1)C(=O)NC1CCCCC1	0	-2%	6%	26%	-6%	5%
CCN(CC)CCCC(C)Nc1c2ccc(Cl)cc2nc2ccc(OC)cc12 (stereo not given)	u	u	x	21µM*	x	u
COc1cccc(/C=C2\SC(=S)N(CCCC(=O)Nc3cc(C)on3)C2=O)c1	u	6%	12%	10%	7%	u
CC1=NN(c2cccc(F)c2)C(=O)/C1=C/c1ccc(N(C)C)cc1	-14	u	0%	-1%	2%	22µM*
COc1ccc(C(=O)NCc2ccc3c(c2)cc(C)n3C)cc1	-10	0%	32µM*	u	-3%	u
CC(C)=CC(=O)Nc1ccc(S(=O)(=O)Nc2onc(C)c2C)cc1	1	1%	-4%	-19%	-1%	9%
C[C@H](Cc1ccc(O)c(O)c1)[C@@H](C)Cc1ccc(O)c(O)c1	4	-23%	x	15µM*	x	u
O=c1[nH][nH]c(C(F)(F)F)c1C=Nc1ccccc1	6	-11%	1%	4%	0%	2%
O=C(CC1SC(=NCCc2ccccc2)N(/N=C/c2cccs2)C1=O)Nc1ccc(Cl)cc1 (stereo not given)	4	19%	14%	-26%	2%	40µM*
O=C(NCCc1nc2ccccc2n1CCCOc1ccccc1)C1CCCCC1	x	x	x	9%	x	x
COc1ccc(OC)c2c1C(=O)c1ccccc1C2=O	u	u	32µM*	1%	u	-17%
CCNc1nc(NCC)nc(-n2cc(C(=O)c3cc(Cl)ccc3O)cn2)n1	x	x	x	1%	x	x
Cc1[nH]n(-c2ccccc2)c(=O)c1N=Nc1ccc(C(=O)O)cc1	-2	2%	-8%	20%	-1%	u
CCOc1ccc(CC(=O)NCc2ccc3c(c2)cc(C)n3C)cc1	-1	5%	40µM*	7%	1%	-7%
C/C(=N\NC(=O)c1ccc(Cl)c(Cl)c1)c1ccc(Br)s1	2	5%	-4%	-16%	2%	11µM*
N#Cc1ccc(-c2csc(NC(=O)c3ccc(S(=O)(=O)N4CCc5ccccc5C4)cc3)n2)cc1	10	-3%	x	u	-6%	11µM*
COc1ccc2c(c1)O[C@H](c1ccc3c(c1)OCO3)[C@@H](OC(=O)NCCOc1ccccc1)C2=O	2	x	x	x	x	3%
CCC(=O)O[C@@H](OP(=O)(CCCCc1ccccc1)CC(=O)N1C[C@H](C2CCCCC2)C[C@H]1C(=O)O)C(C)C (stereo not given in full)	1	-9%	x	x	x	-1%
CCCCC1=CC2=C(OC(C)=O)C(=O)C(C)(OC(=O)CCC(=O)OC)C(=O)C2=CO1 (stereo not given)	3	x	x	x	x	15%
COc1ccc(-n2nc3cc(C)c(NC(=S)NC(=O)c4ccccc4C)cc3n2)cc1	2	3%	2%	-28%	-5%	22µM*
O=C1NC(=O)C(Cc2ccc(OCCN3COc4ccccc4C3=O)cc2)S1 (stereo not given)	-5	x	x	x	x	20%
Oc1ccc(N=Cc2ccc(OCc3ccccc3)cc2)cc1	-1	-8%	14µM*	-32%	1%	u
COc1ccccc1-n1c(=O)c(C#N)c(-c2ccc([N+](=O)[O-])cc2)c2cc(C(=O)c3cc(F)ccc3O)cnc21	6	-4%	11µM*	25%	-11%	u
CCC/C=C/C(C)O (stereo not given)	0	x	x	x	x	18%
